Screening data deposited in PubChem BioAssay by National Center for Advancing Translational Sciences (NCATS).
Hits are enriched below; roughly 2.3% of the tested compounds scored in any of these assays.
AmpC detergent: qHTS Inhibitors of AmpC Beta-Lactamase (assay with detergent). AmpC hydrolysis of nitrocefin, absorbance 480 nm, 0.01% Triton. Potency, µM (top dose mostly 114 µM), inactives show top-dose activity change, negative = inhibition, most hits filed as inhibitors. 370,000 compounds, 0.041% hits;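 also: 0% = no-compound wells and -100% = no-enzyme wells; nearly all actives have a fitted effect of over 25% in size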
Target sequence (P00811 whole entry, looked up): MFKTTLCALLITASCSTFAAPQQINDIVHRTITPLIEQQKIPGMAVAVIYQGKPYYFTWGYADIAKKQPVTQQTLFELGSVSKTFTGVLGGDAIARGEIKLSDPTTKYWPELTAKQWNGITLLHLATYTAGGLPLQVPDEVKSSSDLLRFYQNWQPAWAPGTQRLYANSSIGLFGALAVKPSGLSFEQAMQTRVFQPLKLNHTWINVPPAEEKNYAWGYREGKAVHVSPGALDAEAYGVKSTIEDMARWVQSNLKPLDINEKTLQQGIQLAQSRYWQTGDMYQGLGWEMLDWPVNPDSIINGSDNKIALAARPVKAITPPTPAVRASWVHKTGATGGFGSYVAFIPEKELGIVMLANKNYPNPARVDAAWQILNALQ
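20 mM phosphate pH 7.0 + 0.01% (detergent screen) or 0.0001% Triton X-100; 5.3 nM AmpC reagent; cpd preinc 15 min RT; nitrocefin (800 uM stock) to start; A480 q20 s × 4 min; Activity was normalised to no-enzyme and no-compound control wells.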
AmpC no deterg: qHTS Inhibitors of AmpC Beta-Lactamase (assay without detergent); AmpC nitrocefin hydrolysis, absorbance 480 nm, 0.0001% Triton; Potency, µM (highest dose often 57.1 µM), for inactives: at the highest dose activity change, negative = inhibition, actives largely listed as inhibitors; 330,000 compounds, 0.52% hits;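 also: plate controls were no compound for no effect and no enzyme for full effect; nearly all actives have a fitted effect of over 20% in size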
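AmpC (5.3 nM in the dispensed reagent) in 20 mM phosphate pH 7.0 with 0.01% (detergent screen) or 0.0001% Triton X-100 was preincubated with compounds for 15 min at room temperature. Nitrocefin was then added from an 800 uM solution, and hydrolysis was followed at 480 nm.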
LASV entry inh: qHTS for Inhibitors of binding or entry into cells for Lassa Virus | Potency, µM (highest dose often 37.9 µM), for the others: at the highest dose activity change, negative = inhibition, hits mostly inhibitors | 300,000 compounds, 1.2% hits | Lassa virus pseudotype entry inhibition, cell reporter; calls by dose curve; tested in HEK293 cells; also: nearly all actives have a fitted effect of over 50% in size
MARV entry inh: qHTS for inhibitors of binding or entry into cells for Marburg Virus; Marburg virus pseudotyped entry inhibition, cell reporter; 300,000 compounds, 1.8% hits; Potency, µM (titrated, usually from 37.8 µM), for the others: at the highest dose activity change, negative = inhibition, actives largely listed as inhibitors; calls by dose curve; tested in HEK293 cells
AMA1-RON2 inh: qHTS for Inhibitors of AMA1-RON; Towards Development of Antimalarial Drug Lead: Primary Screen; AlphaScreen AMA1-biotinylated RON2 peptide binding; Potency, µM (top dose mostly 58.2 µM), without a hit: at the highest dose activity change, negative = inhibition, usual class: inhibitors; Plasmodium falciparum AMA1 (3D7) - RON2 peptide interaction; AID 720542, 2013; 360,000 compounds, 0.2% hits;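 also: 0% = vehicle wells and -100% = peptide control; nearly all actives have a fitted effect of over 45% in size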
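AMA1 (3D7) with his tag at 25 nM final met compounds first, then biotinylated RON2 peptide at 25 nM; detection used donor plus acceptor beads, 10 µg/mL apiece, read by AlphaScreen after 30 min at room temperature.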
Numbers without * were called inactive; ? = inconclusive; / = not tested or not shown; ! = not active in a repeat; [ ] = another dose, or the depositor's remark. Unless noted, calls follow the shape of the dose curve; as a rule, active = well fitted curve in the direction sought with a large enough effect; inconclusive = small, poorly fitted or top-dose-only effect, or another doubt; inactive = no such curve, though single readings can be large; an effect the other way counts as inactive or inconclusive. Unless noted, % is scaled to controls: 0 for no effect and ±100 for the full control effect; potency is read from the fitted curve at half-maximal effect.

SMILES	AmpC detergent	AmpC no deterg	LASV entry inh	MARV entry inh	AMA1-RON2 inh
CSc1ccc(/C=C/C(=O)c2c(O)cc(C)oc2=O)cc1	-11%	28µM*	-27%[46.1 µM]	8%[46.1 µM]	84%
Cc1cc(C)n(-c2ccc(C(=O)Nc3ccc(S(=O)(=O)NCc4ccco4)cc3)cc2)n1	?	-18%	?	13µM*!	-19%
CC(=O)c1ccc(OCc2cn(CC(=O)c3ccc(O)cc3)nn2)cc1C	/	/	-2%[46.1 µM]	/	/
Nc1nonc1-n1nnc(C(=O)N/N=C/c2ccccn2)c1-c1ccccc1	2%	-13%	12%[46.1 µM]	?	69%
O=C1NCN(c2ccccc2)C12CCN(CCCC(c1ccc(F)cc1)c1ccc(F)cc1)CC2	-1%	53%	10µM*	2.1µM*	-11%
CCOc1ccccc1NC(=O)CCN(c1ccc(C)cc1)S(=O)(=O)c1ccccc1	-12%	-3%	?	14µM*	-19%
CCOC(=O)C1(Cc2cccc(OC)c2)CCN(Cc2ccc(OC)c(O)c2)CC1	0%	-4%	/	/	-8%
O=C1CCCCC1Nc1ccc2ccccc2c1 (configuration not stated)	/	/	?	3.5µM*	30%
CCN(CCCNc1cc2c(c(N)c1S(=O)(=O)O)C(=O)c1ccccc1C2=O)c1ccccc1	/	/	/	/	14µM*
CC1(C)Cc2c(sc3c2c(N)nc(=S)n3Cc2ccccc2)CO1	-1%	-15%	/	/	/
CCc1cc2c(=O)c(-c3cscn3)coc2c(CN(C)C)c1O	?	-53%	-9%	-11%	3%
Cc1ccc(NC(=O)c2cc([N+](=O)[O-])ccc2N2CCOCC2)cc1S(=O)(=O)N(C)C	7%	8%	3%	?	-2%
COc1cccc(OC)c1OCCNCC1COc2ccccc2O1 (configuration not stated)	/	/	-6%	13µM*!	-6%
O=C1NC2c3c(I)sc(I)c3C(=O)C2O1 (configuration not stated)	/	/	13µM*	?	2%
CCOC(=O)c1cnc(SCc2ccc(C(C)(C)C)cc2)nc1N	8%	-18%	4.1µM*	-3%	2%
Nc1c(C(O)(C(F)(F)F)C(F)(F)F)cc(C(O)(C(F)(F)F)C(F)(F)F)c2ccccc12	?	-8%	22µM*	11µM*	62%
COc1ccc(-c2n(Cc3ccccc3)c3ccccc3[n+]2Cc2ccccc2)cc1	-7%	1%	8.2µM*	5.8µM*	-8%
Cc1ccc(NC(=O)COc2coc(CN3c4ccccc4CC3C)cc2=O)c(C)c1 (configuration not stated)	-19%	-1%	-9%	-21%	-29%
CC(O)CNCCNCc1c(OCc2ccccc2)ccc2ccccc12 (configuration not stated)	7%	64%	9.2µM*	?	3%
CC(=O)Nc1ccc(NC(=O)CSc2nc3ccccc3nc2N2CCOCC2)cc1	18%	/	?	-6%[46.1 µM]	/
CCc1cccc(C)c1NC(=O)COC(=O)c1c2c(nc3ccccc13)/C(=C\c1cccs1)CCC2	-4%	-49%	-3%	?	-9%
Cc1cc(Br)ccc1SCC(=O)NCC(c1ccco1)N1CCCCC1 (configuration not stated)	-8%	49%	-18%	?	-17%
CCC(Oc1ccc(F)cc1)C(=O)Nc1nc(-c2ccc(F)cc2)ns1 (configuration not stated)	23%	/	?	?	/
O=[N+]([O-])c1ccc(S(=O)(=O)CC(CN2CCCCC2)N2CCCCC2)cc1 (configuration not stated)	1%	-4%	5.2µM*	4.6µM*	-1%
Cc1ccc2c(c1)[nH]c1c(N3CCN(Cc4ccccc4)CC3)ncnc12	-6%	-29%	21µM*	16µM*	-10%
SMILES	AmpC detergent	AmpC no deterg	LASV entry inh	MARV entry inh	AMA1-RON2 inh
CCN(C(=O)C1CCN(S(=O)(=O)c2ccc3c(c2)CCCN3C(=O)C2CCC2)CC1)c1cccc(C)c1	1%	/	?	/	/
O=C(N/N=C/c1ccc(Cl)cc1)c1sccc1OCc1ccc(F)cc1	0%	-12%	?	?	40µM*
C=C1C(=O)O[C@H]2C[C@@H](C)[C@@H]3C=CC(=O)[C@@]3(C)C[C@H]12	-1%	32%	/	/	8%
Cc1nnsc1C(=O)Oc1ccccc1Cl	22%	/	23%[46.1 µM]	?	/
O=C(CSc1oc(-c2ccccc2)nc1S(=O)(=O)c1ccc(Br)cc1)c1ccccc1	6%	/	-23%[46.1 µM]	-25%[46.1 µM]	/
O=C(NCc1cccnc1)/C(=C/c1ccc(-c2cccc(C(F)(F)F)c2)o1)NC(=O)c1ccccc1	1%	164%	?	?	-27%
O=C(Nc1ccc(S(=O)(=O)N2CCCCC2)cc1)c1ccc(CN2CCOCC2)cc1	?	102%	?	8.2µM*	22%
COCOc1ccc(Br)cc1C(=O)[C@@H]1O[C@@H]1c1cccc(OC)c1	/	/	/	-17%[14.2 µM]	/
CCOc1ccccc1NC(=O)c1nc2nc(C)cc(C(F)F)n2n1	5%	/	-21%[46.1 µM]	/	/
CCOC(=O)CC1C(=O)NCCN1S(=O)(=O)c1cc(Cl)c(Cl)cc1Cl (configuration not stated)	-2%	34%	-12%	1.6µM*	17%
C[C@@H]1CN(C2CCN(S(=O)(=O)Cc3ccccc3)CC2)C[C@H](C)O1	/	/	/	0%	/
COc1ccc(N2C(=O)/C(=C/c3ccc(C)o3)C(=O)NC2=S)cc1	-5%	-19%	/	/	-3%
c1ccc(-c2cc(-c3ccc(N4CCOCC4)cc3)nc3ccccc23)cc1	?	77%	?	?	8%
Cc1ccc(C(=O)N(CCCN(C)C)c2nc3ccc(Cl)cc3s2)cc1C	-5%	156%	?	8.9µM*	?
C#CCCCON=C1C[C@@H](O)[C@H](O)[C@H]2[C@@H]3C(=O)N(C[C@@H]4CCCO4)C(=O)[C@@H]3CC[C@@H]12	/	/	/	3%[14.2 µM]	/
O=C(NC1CCN(Cc2ccccc2)CC1)c1ccc(Cn2c(=S)[nH]c3ccc(N4CCOCC4)cc3c2=O)cc1	-9%	93%	?	2.8µM*	46%
CCN1CCC(Nc2ccnc3cc(Cl)ccc23)CC1	-12%	-16%	17%[46.1 µM]	13µM*	5%
O=C(Oc1c(CN2CCOCC2)cc(Cl)c2cccnc12)c1cccs1	-12%	88%	?	10µM*	-22%
CCOC(=O)c1cccc(NC(=O)Nc2c(C)n(C)n(-c3ccccc3)c2=O)c1	6%	/	-3%[46.1 µM]	16%[46.1 µM]	/
O=[N+]([O-])c1nn(-c2ccc3c(c2)OCCO3)n(O)c1=Nc1ccccc1	-3%	-13%	7.1µM*	1.5µM*	?
CCn1c(SCC(=O)N2CCCc3ccccc32)nnc1-c1cccs1	-12%	-9%	-28%[14.3 µM]	9%	5%
